Screening results: PubChem, National Center for Advancing Translational Sciences (NCATS)
An excerpt weighted towards active compounds, which were near 2.1% of everything screened.
Abeta yeast res – compounds reversing amyloid beta toxicity in yeast | yeast expressing A-beta42, growth rescue, OD600, 48 h; response scale: 0% DMSO, 100% iron-clioquinol control | actives 0.063% (n = 410,000) | Potency, µM (titrated, usually from 46.1 µM), actives largely listed as activators; further: nearly all actives have a fitted effect of over 55% in size
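Yeast A-beta toxicity model in growth medium with pinned compounds, 48 h at 30 C; growth read as absorbance at 600 nm. Normalized to FeCl3/clioquinol equimolar mix (positive) and DMSO (negative).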
FUS suppressor – FUS proteinopathy suppression in yeast | S. cerevisiae FUS-expressing, growth rescue, OD600, 24 h | AID 1347120 | Potency, µM (doses to about 76.6 µM), most hits filed as activators | actives 0.24% (n = 390,000); further: nearly all actives have a fitted effect of over 55% in size
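Absorbance at 600 nm, taken 24hr after compound addition, measured rescue of FUS-yeast growth at 30C. Induction used 2% galactose with seeding at OD 0.005. Controls: CP55940 from 92uM final, DMSO only.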
TDP43 rescue – inhibitors of TDP-43 toxicity in yeast | Potency, µM (highest dose often 46.1 µM), hits mostly activators | actives 1.8% (n = 410,000) | TDP-43 expressing yeast growth rescue, BacTiter-Glo, 24 h; further: nearly all actives have a fitted effect of over 50% in size
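Readout is BacTiter-Glo luminescence of cell growth, so inhibitors register as activators. TDP-43-expressing yeast at OD600=0.02 in galactose medium, after raffinose pregrowth to mid-log, were incubated with compound for 24 hr at 30 deg C.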
aSyn yeast inh – alpha-synuclein toxicity inhibition in yeast; Yeast expressing alpha-synuclein, growth rescue, BacTiter-Glo, 24 h; Potency, µM (titrated, usually from 46.1 µM), hits mostly activators; actives 0.14% (n = 370,000); AID 652106; further: nearly all actives have a fitted effect of over 65% in size
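Screening used galactose-induced yeast with toxic alpha-synuclein levels, exposed to compound for 24 hr at 30 deg C. Cell growth, read with BacTiter-Glo luminescence, gave the measured signal.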
A number is an active result; i = inactive; ? = inconclusive; nt = no result shown; ! = a repeat was not active; [ ] = another dose, or the depositor's remark. The call rests on the fitted dose curve; in most records, active means well fitted curve in the direction sought with a large enough effect; inconclusive means small, poorly fitted or top-dose-only effect, or another doubt; inactive means no such curve, though single readings can be large; an effect the other way counts as inactive or inconclusive.

SMILES | Abeta yeast res | FUS suppressor | TDP43 rescue | aSyn yeast inh
Cc1ccc2nc(-c3ccco3)c(CC(C)(C)C)n2c1 | i | i | 11µM | i
Cc1ccc(C)c(N2CCN(C(=O)c3ccc4c(Cl)c5c(nc4c3)CCCC5)CC2)c1 | i | ? | 35µM | nt
COc1cc(C(=O)N2CCc3c([nH]c4ccccc34)C2c2ccc(C)cc2)cc(OC)c1OC (stereo unspecified) | i | 14µM | i | nt
O=[N+]([O-])c1nn(-c2ccc(Cl)cc2)n(O)c1=NCc1ccncc1 | i | i | 11µM | i
Cc1cc(/C=C(\C#N)C(=O)Nc2ccccc2)c(C)n1-c1ccc(C(=O)O)cc1 | i | i | i | i
CCOc1cc(/C=N\NC(=O)CC(=O)NCCc2ccccc2)ccc1O | i | i | i[9.22 µM] | i
Oc1ccc2ccccc2c1/C=C/c1ccc2c(Br)cc(Br)c(O)c2n1 | i | nt | 16µM | ?
COc1ccc(NC(=O)CSc2ccccc2)cc1S(=O)(=O)N1CCCCC1 | i | nt | i | i
CC(C)CCNC(=S)Nc1ccc(Br)cc1 | i | nt | ? | i
COc1ccc(-n2ncc3c(NC(C)C)ncnc32)cc1 | i | i | ? | i
CCOc1ccc2ncc(S(=O)(=O)c3ccccc3)c(N3CCN(c4ccccc4)CC3)c2c1 | i | i | i | i
COc1ccc(Cl)cc1Nc1nc(N)c2ccccc2n1 | i | i | i | i
COc1ccccc1NC(=O)CSc1nnc(COc2ccc(Cl)cc2)o1 | i | i | i | i
O=C(NC(=S)NCCO)c1sc2ccccc2c1Cl | i | i | i | i
Cc1cccc(C)c1NC(=O)c1ccc(-c2ccc(Cl)cc2Cl)o1 | i | i | i | i
CCN(CCn1cccn1)C(=O)c1ccc2nc(Cc3ccc(OC)cc3)oc2c1 | i | i | i | i
Cc1cc(Oc2ccc(-c3ccccc3)cc2)n2ncnc2n1 | i | i | 18µM | i
O=C(C1CCC(=O)N(C2CCCCCC2)C1)N1CCN(c2ccccc2Cl)CC1 (stereo unspecified) | nt | ? | 35µM | i
COc1ccc(OCC(O)CN2CCNCC2)cc1 (stereo unspecified) | i | i | i | i
CCSc1nc2cc(S(=O)(=O)N3CCOCC3)ccc2o1 | i | i | i | i
COc1ccccc1-c1nc(C(=O)NCC2CCCO2)cc2c1[nH]c1ccccc12 (stereo unspecified) | i | ? | 20µM | i
COc1ccc(C)cc1S(=O)(=O)Nc1ccc(F)c(Cl)c1 | i | i | 18µM | i
NC(=S)Cc1nc(-c2ccc(Cl)cc2)cs1 | 6.3µM | i | ? | i
CNC(=O)c1ccc2c(c1)N(Cc1cc(C)ccc1C)C(=O)c1ccccc1S2 | i | ? | 15.8µM | nt
COCC(=O)N1C[C@H]2CON(C)[C@H]2C[C@H]1c1cccc(-c2ccccc2OC)c1 | i | i | i | i
SMILES | Abeta yeast res | FUS suppressor | TDP43 rescue | aSyn yeast inh
O=c1[nH]cnc2cc(-c3ccc(Br)cc3)sc12 | i | i | ? | i
Cc1nc(N2CCC(C)CC2)c2c(C)c(C(=O)Nc3ccc(C(F)(F)F)cc3)sc2n1 | i | i | ? | i
COc1ccc(C(=O)NC(=S)Nc2ccccc2N2CCCCC2)cc1[N+](=O)[O-] | ? | ? | 16µM | i
CCO[C@@H]1OC(C(=O)Nc2ccccc2)=C[C@H](c2ccc(C(F)(F)F)cc2)[C@H]1CCCO | ? | ? | 13µM | i
Cc1noc2ncnc(NCc3ccc(Cl)cc3)c12 | i | i | ? | nt
CCOC(=O)N1CCC(=NNc2nc3ccccc3s2)CC1 | i | i | i | i
CCOc1ccccc1NC(=O)C1CCN(S(=O)(=O)c2cccs2)CC1 | i | i | i | nt
CCN(C(=O)COC(=O)c1ccc(OC)c(S(=O)(=O)N2CCCc3ccccc32)c1)C1CCS(=O)(=O)C1 (stereo unspecified) | i | i | i | i
O=C(/C=C/c1cccc(F)c1)N1CCc2ccccc21 | i | i | i | i
CCCc1cc(N2CCN(c3ccccc3)CC2)n2cnnc2n1 | i | i | 20µM | nt
COc1ccc(Cn2c(=S)[nH]c3ccccc32)cc1 | 11µM | i | i | i
CN(C)c1ccc(C(=O)OCc2cc(=O)n3ccsc3n2)cc1 | i | i | ? | i
COc1ccc(S(=O)(=O)Nc2cccc3c2O[C@H](CN(C)Cc2ccc(-c4ccccc4)cc2)[C@@H](C)CN([C@H](C)CO)C3=O)cc1 | i | 25µM | i | i
O=C(Nc1ccc2c(c1)OCO2)C1CCCN(c2nc3ccccc3s2)C1 (stereo unspecified) | i | i | i | i
Cc1ccc(-c2nc3sccn3c2Nc2ccccc2C)cc1 | i | ? | 35.5µM | nt
Cc1ccc(S(=O)(=O)N2CCC(NC(=O)c3cccc(F)c3)CC2)cc1 | i | i | i | i
COc1ccc(C(O)c2nc(-c3cccc(C(F)(F)F)c3)cs2)cc1 (stereo unspecified) | i | ? | 22µM | i
COc1ccc([C@H]2Cc3cccc(O)c3C(=O)O2)cc1O | i | i | 11µM | i
CCC(C)NC(=O)c1c(N)n(/N=C/c2cccnc2)c2nc3ccccc3nc12 (stereo unspecified) | i | i | 14µM | i
c1ccc(N2CCN(Cc3nc4ccccc4[nH]3)CC2)nc1 | i | i | i | i
COc1ccc(Cl)cc1C(=O)Nc1cccnc1 | i | i | ? | i
COc1cc(OC)cc(C(=O)N2CCCc3ccccc32)c1 | i | i | i | i
CCc1nc2sc3c(c2c(=S)[nH]1)CC(C)(C)OC3 | ? | i | i | i
CCSc1oc(-c2ccco2)nc1S(=O)(=O)c1ccc(Br)cc1 | i | i | i | nt
CC(=O)Nc1ccc(S(=O)(=O)N2CCN(S(=O)(=O)c3ccccc3)CC2)cc1 | i | i | i | i
SMILES | Abeta yeast res | FUS suppressor | TDP43 rescue | aSyn yeast inh
Fc1ccccc1COc1ccc(/C=N/n2cnnc2)cc1 | i | i | 11µM | i
COc1ccccc1C(=O)NNC(=O)C(=O)Nc1cccc(Cl)c1C | i | i | 11µM | i
Cc1nc2cc(-c3ccc(Cl)cc3)nn2c(C)c1CCC(=O)NC(C)c1ccc2c(c1)OCCO2 (stereo unspecified) | i | i | 28µM | i
Cc1cc(C)c(NC(=O)c2cc3c(=O)n4ccccc4nc3n2C)c(C)c1 | i | i | 35µM | nt
CCOC(=O)Cc1cc(OC)c(OC)cc1Cc1cc(OC)c(OC)cc1CC(=O)OCC | ? | i | i | i
Cc1cc(C)cc(NC(=S)/N=C(\N)Nc2nc(C)c3ccccc3n2)c1 | i | nt | 16µM | i
Fc1ccc(Br)cc1SCCc1ccncc1 | i | i | 11µM | i
CC1CC(C)(C)N2C(=O)C3(Nc4ccccc4S3)c3cccc1c32 (stereo unspecified) | i | i | i | ?
C#CCNC(=O)C[C@@H]1C[C@@]2(C(=O)OC)CCCCC=C2N(Cc2ccccc2)C1=O | i | i | i | i
COc1cccc(C(=O)/C=C/Nc2ccc(S(=O)(=O)Nc3cnc4ccccc4n3)cc2)c1 | i | i | i | i
Cc1ccc(NC(=O)c2c(C)nn(-c3ccccc3)c2Cl)cc1 | i | i | 13µM | i
CC(O)(c1ccccc1)c1nc(-c2ccc(F)c(Cl)c2)cs1 (stereo unspecified) | i | i | i | i
O=C(Nc1ccccc1)OCC1COC(c2ccccc2)(c2ccccc2)O1 (stereo unspecified) | i | nt | 20µM | i
Cc1ccc2nc3ccc(N4CCCCCCC4)nn3c(=O)c2c1 | i | i | 22µM | i
